# Screening data deposited in PubChem by National Center for Advancing Translational Sciences (NCATS).
# Compounds with a hit are over-represented: about 19% of the library has one in this group of screens.
# IL1B secr inh = inhibitors of inflammasome signaling (IL-1 beta secretion); hit rate 4.7% among 360,000; THP-1 LPS/ATP IL-1B secretion, AlphaLISA, 16 h; hits give low values; activity change, % at 57.5 µM; in the data active means activity change below about -50%; inconclusive means mostly about -30% to -49%; further: on the % scale 0 is the no-effect control and ±100 the full control effect
#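 THP-1 cells pretreated 1 hr with compounds (up to 57.5 uM final), then stimulated with LPS (250 ng/mL final) plus ATP (1.25 mM final); secreted IL-1B measured by AlphaLISA after 16 hr, decreased signal indicating inhibition.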
# DT40 TDP1 CPT = DT40-hTDP1 cell growth loss with CPT; chicken DT40 Tdp1-/-;hTDP1 cells + 20 nM CPT, ATP luminescence, 48 h; Potency, µM (series often up to 46.2 µM), without a hit: at the highest dose activity change, negative = growth inhibition, actives largely listed as inhibitors; hit rate 12% among 420,000; further: potency means the concentration at half of the fitted maximal effect; on the % scale 0 is the no-effect control and ±100 the full control effect; nearly all actives have a fitted effect of over 55% in size
#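 Chicken DT40 Tdp1-/- cells stably complemented with human TDP1 were seeded at 400 cells/well in medium containing 20 nM camptothecin, exposed to pin-transferred compounds, and grown at 37 °C for at least 48 hr. Viability was read as ATP luminescence.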
# TDP1 block = inhibitors of human tyrosyl-DNA phosphodiesterase TDP1 | Q9NUW8 | recombinant TDP1, AlphaScreen DNA substrate cleavage | Potency, µM (highest dose often 130 µM), for inactives: at the top dose activity change, negative = inhibition, usual class: inhibitors | hit rate 0.28% among 350,000; further: potency means the concentration at half of the fitted maximal effect; on the % scale 0 is the no-effect control and ±100 the full control effect; nearly all actives have a fitted effect of over 40% in size
# Target sequence (Q9NUW8 whole entry, looked up): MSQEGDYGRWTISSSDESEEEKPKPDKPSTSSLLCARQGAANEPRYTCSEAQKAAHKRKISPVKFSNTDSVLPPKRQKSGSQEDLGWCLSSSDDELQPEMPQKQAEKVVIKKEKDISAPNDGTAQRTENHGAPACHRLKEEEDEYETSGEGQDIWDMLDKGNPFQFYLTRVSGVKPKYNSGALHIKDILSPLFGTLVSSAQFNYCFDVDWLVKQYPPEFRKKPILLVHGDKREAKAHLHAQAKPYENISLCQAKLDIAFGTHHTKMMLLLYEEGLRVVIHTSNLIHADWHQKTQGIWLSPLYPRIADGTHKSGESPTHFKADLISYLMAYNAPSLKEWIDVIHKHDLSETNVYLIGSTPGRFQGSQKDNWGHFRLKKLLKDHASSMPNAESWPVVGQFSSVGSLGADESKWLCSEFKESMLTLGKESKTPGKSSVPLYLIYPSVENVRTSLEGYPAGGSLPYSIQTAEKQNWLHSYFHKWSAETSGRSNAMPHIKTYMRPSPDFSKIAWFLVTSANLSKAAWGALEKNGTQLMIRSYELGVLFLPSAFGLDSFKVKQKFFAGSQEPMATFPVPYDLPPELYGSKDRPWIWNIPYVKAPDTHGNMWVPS
#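 E. coli-derived human Tdp1, 1 nM final. Cpd preinc 15 min RT; substrate 15 nM final, 5 min RT; AS bead mix 10 ug/ml final, 10 min RT. Signal loss = tyrosine-FITC cleavage. No-enzyme wells = max signal.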
# DT40 TDP1 no CPT = qHTS for Inhibitors of human tyrosyl-DNA phosphodiesterase 1 (TDP1): qHTS in cells in absence of CPT; Potency, µM (top dose mostly 46.2 µM), inactives show at the highest dose activity change, negative = growth inhibition, hits mostly inhibitors; DT40 Tdp1-/- hTDP1 cells, no CPT, ATP luminescence, 48 h; hit rate 15% among 420,000; further: potency means the concentration at half of the fitted maximal effect; on the % scale 0 is the no-effect control and ±100 the full control effect; nearly all actives have a fitted effect of over 55% in size
#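 Growth kinetics read by CellTiter-Glo luminescence after ≥48 hr at 37 °C. Cells: DT40 Tdp1-/- stably carrying human TDP1, 400 per well, compound exposure in the absence of CPT (DMSO vehicle).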
# HepG2 tox = counter-screen for TGF-b inhibitors: cytotoxicity in HepG2 cells; HepG2 CAGA-GFP viability, ATP luminescence, 18 h; hit rate 0.76% among 410,000; Potency, µM (doses to about 46.1 µM), without a hit: at the top dose activity change, negative = cytotoxicity, hits mostly cytotoxic; AID 588856; further: potency means the concentration at half of the fitted maximal effect
#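 HepG2 CAGA-GFP cells (1000/well, DMEM with 1% FBS) received compound, then TGF-beta at 500 pg/mL final, and were incubated 18 hours at 37 degrees C. Viability was read by CellTiter-Glo luminescence. Media-only wells were set as complete cell-killing and DMSO as no toxicity.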
# TGFb inhibitor = inhibitors of TGF-b signaling; HepG2 CAGA-GFP TGF-b/SMAD3 reporter, GFP fluorescence, 18 h; TGF-beta stimulated, 500 pg/mL final; Potency, µM (series often up to 46.1 µM), for inactives: top-dose activity, negative = inhibition, hits mostly inhibitors; hit rate 1.2% among 410,000; further: potency means the concentration at half of the fitted maximal effect; on the % scale 0 is the no-effect control and ±100 the full control effect; nearly all actives have a fitted effect of over 65% in size
#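 Smad-responsive CAGA-GFP expression was quantified in HEPG2 cells exposed to compounds and 500 pg/mL final TGF-beta for 18 h at 37 degrees C; unstimulated wells defined full inhibition.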
# The depositor's hits bear a star; ? = inconclusive; nt = no result given; [ ] = another dose, or the depositor's remark. Unless noted, the call rests on the fitted dose curve; in most records, active means well fitted curve in the direction sought with a large enough effect; inconclusive means small, poorly fitted or top-dose-only effect, or another doubt; inactive means no such curve, though single readings can be large; an effect the other way counts as inactive or inconclusive.
SMILES,IL1B secr inh,DT40 TDP1 CPT,TDP1 block,DT40 TDP1 no CPT,HepG2 tox,TGFb inhibitor
O=C(O)C(O)C(O)(Cc1ccc(O)cc1)C(=O)O (stereo not given),nt,16%[9.04 µM],-1%,-14%[9.04 µM],nt,nt
O=C(Cc1ccc(NS(=O)(=O)c2ccc(F)cc2)cc1)NCc1ccccc1,19,?,-1%,23µM*,-2%,?
O=c1c2sccc2nc(SCc2cc(=O)n3cc(Br)ccc3n2)n1Cc1ccccn1,-53*,21µM*,-3%,21µM*,-25%,-10%
O=C(CCS(=O)(=O)c1ccccc1)Nc1ncc([N+](=O)[O-])s1,-76*,8.2µM*,7%,10µM*,-58%,16µM*
CC1CCCN(Cc2nc3c(c(=O)n(C)c(=O)n3C)n2CCCc2ccccc2)C1 (stereo not given),-2,21µM*,4%,18µM*,-7%,-19%
CC(=O)Nc1ccc(OCC(O)Cn2nc(C)c(C)c2C)cc1 (stereo not given),14,19%,nt,-2%,17%,1%
COc1ccccc1-n1cnnc1SCC(=O)Nc1cc(C(C)(C)C)nn1-c1ccccc1,-3,10µM*,6%,13µM*,-47%,-18%
Cc1ccc(NC(=S)NNC(=O)CCn2cc(C)cn2)cc1,21,-1%,5%,-10%,3%,0%
COc1ccc(NC(=O)C2(C)Cc3c(-c4ccccc4)ccnc3O2)cc1OC (stereo not given),6,?,nt,?,-18%,0%
CCOc1ccc(CN(C)Cc2cc(=O)oc3c(C)c(C)ccc23)cc1OC,27,10µM*,nt,8.2µM*,-16%,-32%
CC(C)[C@@H]1CC[C@@H](C)CC1=O,nt,-15%,nt,-17%,nt,nt
COc1cc(N=c2c([N+](=O)[O-])nn(-c3ccc4c(c3)OCCO4)n2O)cc(OC)c1,-22,1.5µM*,7%,1.6µM*,-10%,?
Clc1cccc(Cc2c(C3CCCCC3)nc3ccc(Br)cn23)c1,20,23µM*,nt,?,-33%,?
Oc1ccc(Nc2nc(-c3cccs3)cs2)cc1,-3,-7%,-3%,6%,-50%,-4%
Cc1cc(N2C(=O)c3ccccc3C2=O)no1,nt,nt,0%,nt,nt,nt
COc1cccc(CC(=O)OCC(=O)NC(C)c2ccc(F)cc2)c1 (stereo not given),5,-29%,0%,-8%,0%,0%
COc1ccccc1-c1csc(Nc2ccc(Oc3ccccc3)cc2)n1,7,18µM*,nt,?,-5%,?
Cc1ccc(C)c(C(C)NC(=S)NC2CCCCC2)c1 (stereo not given),31,26µM*,4%,?,-37%,?
O=C(C1=C[C@H](C2CCCCC2)C[C@H](OCCCCO)O1)N1CCN(Cc2ccccc2)CC1,-9,21µM*,3%,?,-8%,?
Cc1ccc(N2NC(=O)/C(=C/c3ccc(-c4ccc(Cl)c(C(=O)O)c4)o3)C2=O)cc1,0,-8%,8%,2%,2%,-1%
Cc1ccc(CNC(=O)CN2NS(=O)(=O)c3ccccc3C2=O)cc1,10,-12%,nt,0%,-6%,-1%
CSc1nnc(NC(=O)c2nc(S(=O)(=O)Cc3ccccc3)ncc2Cl)s1,-100*,12µM*,6%,16µM*,-157%,?
N#C/C(=C(/O)COC(=O)CCC1CCCCC1)c1nc2ccccc2[nH]1,-85*,5.2µM*,9%,4.1µM*,-8%,0%
O=C(NOC(=O)c1ccccc1)c1ccccc1,3,?,5%,23µM*,-21%,-7%
Cc1cc(C)c2c(=O)cc(C(=O)NCCc3ccc(S(N)(=O)=O)cc3)oc2c1,nt,5%,5%,-11%,-10%,-3%
SMILES,IL1B secr inh,DT40 TDP1 CPT,TDP1 block,DT40 TDP1 no CPT,HepG2 tox,TGFb inhibitor
O=C(CCC(=O)NCc1ccccc1)NCc1ccccc1,23,1%,nt,-4%,-2%,4%
Nc1ccc(C(=O)O)c(O)c1,15,4%,6%,0%,8%,34%
Nc1ccc2nc(-c3cccnc3)[nH]c2c1,25,-1%,3%,-23%,10%,10%
O=C(C[n+]1ccnc2ccccc21)c1ccc(Cl)cc1,nt,15%,nt,?,-12%,-30%
N#C/C(=C(/O)CCl)c1nc2c(s1)CCc1ccccc1-2,-95*,12µM*,11%,13µM*,-67%,?
Cn1c(-c2cccc([N+](=O)[O-])c2)[n+](C)c2ccccc21,54,7.3µM*,3%,3.3µM*,-23%,-6%
Cc1cc(C)nc(SCc2cccc(C(=O)O)c2)n1,17,-9%,2%,-16%,-4%,2%
COCc1nnc(NC(=O)CCS(=O)(=O)c2ccccc2)s1,-97*,10µM*,-3%,16µM*,0%,?
COc1cc(/C=C(\C#N)c2nc3ccccc3[nH]2)cc(Br)c1OCc1ccc(F)cc1,2,?,9%,?,-28%,6%
CCOc1ccc2nc(NC(=O)C3=NNC(=O)CC3)sc2c1,-2,7%,3%,11%,-21%,-2%
Cc1ccc(Cn2cc(S(=O)(=O)c3ccccc3)c(=O)c3cc(F)c(N4CCOCC4)cc32)cc1,nt,?,5%,?,-12%,-23%
O=c1c2ccccc2n2c(-c3ccc(Cl)cc3)nnc2n1CCc1ccccc1,nt,?,6%,18µM*,-7%,-38%
Cc1nn(-c2ccccc2)c(-n2cccc2)c1C(=O)NCCCN1CCN(c2ccccc2F)CC1,nt,16µM*,8%,18µM*,-32%,?
COc1cccc(C(=O)Nc2nc3nc(C)c(Cc4ccccc4)c(=O)n3[nH]2)c1,nt,-24%,-14%,?,-1%,-1%
O=C(COC(=O)c1cc(=O)[nH]c(=O)[nH]1)Nc1cccc(S(=O)(=O)N2CCOCC2)c1,20,1%,5%,5%,-6%,-24%
Cc1cc(C)c(OCCOCCN2CCN(C)CC2)c(Cl)c1,1,-28%,nt,?,-8%,14%
